Screening data deposited in PubChem by National Center for Advancing Translational Sciences (NCATS).
Sfp inh: qHTS Assay for Inhibitors of Bacillus subtilis Sfp phosphopantetheinyl transferase (PPTase) | 4'-phosphopantetheinyl transferase ffp (Bacillus subtilis), Q9F4F7 | Biochemical Sfp PPTase activity, qHTS | Potency, µM, most hits filed as inhibitors | hit rate 3.5% among 310,000 | AID 1490, 2009;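 also: the enzyme is Sfp with the accession as filed and its product quenches rhodamine fluorescence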
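After 15 min at room temperature with compound, 15 nM Sfp received 5 uM rhodamine-CoA plus 12.5 uM BHQ-2-ybbR (50 mM Hepes pH 7.6, 10 mM MgCl2). Rate came from the fluorescence difference over 30 min, ex 525/em 598 nm.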
BAZ2B inh: qHTS Assay for Inhibitors of BAZ2B. Potency, µM (titrated, usually from 114 µM), usual class: inhibitors. hit rate 4.4% among 360,000. Bromodomain adjacent to zinc finger domain protein 2B (Homo sapiens), Q9UIF8. AlphaScreen BAZ2B-H3K14Ac peptide displacement; also: nearly all actives have a fitted effect of over 60% in size
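Compounds, titrated to a top concentration of 110 uM, were incubated 30 min at room temperature with preformed BAZ2B/acetyl-K14 H3 peptide complex (50 nM each). Proximity signal was measured by AlphaScreen after 20 min with beads.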
JMJD2A Tudor: qHTS Assay for Inhibitors of JMJD2A-Tudor Domain; AlphaScreen JMJD2A-Tudor / H3K4me3 peptide binding; Potency, µM (top dose mostly 114 µM), usual class: inhibitors; hit rate 4.4% among 390,000; AID 504339, 2011; also: nearly all actives have a fitted effect of over 50% in size
HP1b binding inh: HTS for Inhibitors of HP1-beta Chromodomain Interactions with Methylated Histone Tails; Chromobox protein homolog 1 (Homo sapiens), P83916; AlphaScreen HP1-beta / biotin-H3K9me3 peptide binding; Potency, µM (top dose mostly 114 µM), usual class: inhibitors; hit rate 0.56% among 390,000; AID 540317, 2011; also: nearly all actives have a fitted effect of over 70% in size
Target sequence (P83916 whole entry, looked up): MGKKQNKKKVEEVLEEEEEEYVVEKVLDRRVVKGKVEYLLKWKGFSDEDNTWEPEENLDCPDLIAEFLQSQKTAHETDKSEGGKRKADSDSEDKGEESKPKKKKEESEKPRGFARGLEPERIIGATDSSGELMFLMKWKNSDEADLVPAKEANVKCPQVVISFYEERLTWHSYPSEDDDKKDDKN
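HP1-beta protein (50 nM final) preincubated 30 min at room temperature with biotinylated H3(1-18)K9me3 peptide (50 nM) in PBS pH 7.4, 0.01% Tween-20, then compound added for 30 min. AlphaScreen streptavidin donor/nickel chelate acceptor beads (10 ug/mL final), 30 min dark, luminescence read.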
G9a inh: qHTS Assay for Inhibitors of Histone Lysine Methyltransferase G9a | Histone-lysine N-methyltransferase EHMT2 (Homo sapiens), Q96KQ7 | G9a H3K9 monomethylation, AlphaScreen, 2 h | Potency, µM (top dose mostly 102 µM), actives largely listed as inhibitors | hit rate 8.8% among 350,000 | AID 504332, 2011; also: nearly all actives have a fitted effect of over 75% in size
Target sequence (Q96KQ7 913-1193 limits assumed): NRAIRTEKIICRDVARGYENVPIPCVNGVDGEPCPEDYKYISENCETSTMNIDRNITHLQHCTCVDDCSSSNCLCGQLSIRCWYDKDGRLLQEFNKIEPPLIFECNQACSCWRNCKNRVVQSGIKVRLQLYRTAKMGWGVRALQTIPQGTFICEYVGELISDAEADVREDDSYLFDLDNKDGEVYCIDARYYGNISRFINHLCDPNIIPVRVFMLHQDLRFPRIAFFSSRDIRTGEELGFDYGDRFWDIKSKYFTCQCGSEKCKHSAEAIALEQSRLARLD
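AlphaScreen read-out: biotin-H3K9 peptide (500 nM) methylation by 20 nM enzyme with 20 uM SAM, 2 h at room temperature after 15 min compound preincubation; anti-monomethyl H3K9 antibody plus donor/acceptor beads, 10 min dark.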
Numbers stand for hits; [ ] = another dose, or the depositor's remark. Most compounds without a hit are left out; they make up all but 12% or so of the library. Calls follow the shape of the dose curve; as a rule, active = well fitted curve in the direction sought with a large enough effect; inconclusive = small, poorly fitted or top-dose-only effect, or another doubt; inactive = no such curve, though single readings can be large; an effect the other way counts as inactive or inconclusive.

`CCC(=O)Nc1nc2nc(C)cc(=O)n2[nH]1` gave Sfp inh inactive, BAZ2B inh 56µM, JMJD2A Tudor 32µM, HP1b binding inh inactive and G9a inh inactive.
c1ccc(OCCOCCN2CCN(C(c3ccccc3)c3ccccc3)CC2)cc1 was read as Sfp inh inactive, BAZ2B inh 50µM, JMJD2A Tudor 0.89µM, HP1b binding inh inconclusive and G9a inh 10µM.
For CCc1cccc(CC)c1NC(=O)C1CC(=O)N(c2ccc3c(c2)OCCO3)C1 (centres undefined) the results were Sfp inh inactive, BAZ2B inh inactive, JMJD2A Tudor inactive, HP1b binding inh inactive and G9a inh inactive.
`O=[N+]([O-])c1cccc(-c2cn3nc(-c4ccccc4)c(-c4ccccc4)nc3n2)c1` gave Sfp inh inactive, BAZ2B inh inactive, JMJD2A Tudor inactive, HP1b binding inh inactive and G9a inh inactive.
`Cc1cccc(NC(=O)NCCn2c(=O)oc3ccc(C)cc32)c1` gave BAZ2B inh inactive, JMJD2A Tudor inactive, HP1b binding inh inactive and G9a inh inactive.
For COc1cc(CN2CCCC(CO)(Cc3cccc(Cl)c3)C2)cc(OC)c1O (centres undefined) the results were Sfp inh inactive, BAZ2B inh inactive, JMJD2A Tudor inactive, HP1b binding inh inactive and G9a inh 50µM.
CC1N=C2c3ccccc3N=C(SCC(=O)NCc3ccc(Cl)cc3)N2C1=O (centres undefined) was read as BAZ2B inh inactive, JMJD2A Tudor inactive, HP1b binding inh inactive and G9a inh inactive.
Screening C/C=C\C(=O)Nc1cccc(C2=NOC3(C2)C[C@@H](C(N)=O)N(C(=O)CC(c2ccccc2)c2ccccc2)C3)c1 (some centres undefined) returned Sfp inh inactive, BAZ2B inh inconclusive, JMJD2A Tudor inconclusive, HP1b binding inh inactive and G9a inh inactive[12.7 µM].
Screening Cc1ccc(CNC(=O)c2ccccc2SCC(=O)NCC2CCCCC2)cc1 returned Sfp inh inactive, BAZ2B inh inactive, JMJD2A Tudor inactive, HP1b binding inh inactive and G9a inh 45µM.
Screening Cc1csc2nc(COC(=O)c3ccc(NC(=O)C(C)C)cc3)cc(=O)n12 returned BAZ2B inh inactive, JMJD2A Tudor inactive, HP1b binding inh inactive and G9a inh inconclusive.
`O=C(NNc1nc(-c2ccccc2)cs1)c1ccccc1` gave Sfp inh 45µM, BAZ2B inh inactive, JMJD2A Tudor inconclusive, HP1b binding inh inactive and G9a inh inconclusive.
COc1ccccc1N1CCN(/N=C/c2ccc(Cl)c([N+](=O)[O-])c2)CC1 was read as Sfp inh inactive, BAZ2B inh 18µM, JMJD2A Tudor inconclusive and HP1b binding inh inconclusive.
`N#Cc1nc(COc2ccc(Cl)cc2)oc1N1CCCCCC1` gave Sfp inh inactive, BAZ2B inh 11.2µM, JMJD2A Tudor inconclusive, HP1b binding inh inactive and G9a inh inconclusive.
Cc1ccc(N2C(=O)CS(=O)(=O)C23C(=O)N(C)c2ccccc23)cc1F (centres undefined) was read as BAZ2B inh inactive, JMJD2A Tudor inactive, HP1b binding inh inactive and G9a inh 12.6µM.
`Cc1cc(NC(=O)N2CCC(CN3CCOCC3)CC2)ccc1Br` gave BAZ2B inh inactive, JMJD2A Tudor inactive, HP1b binding inh inactive and G9a inh inactive.
For CCOC(=O)c1c(-c2ccccc2)csc1NC(=O)c1cc(-c2ccc(Cl)cc2)on1 the results were BAZ2B inh inactive, JMJD2A Tudor inactive, HP1b binding inh inactive and G9a inh 17.8µM.
Screening CCc1ccc(NC(=O)C(=O)NCC(c2cccnc2)N2CCOCC2)cc1 (centres undefined) returned BAZ2B inh inconclusive, JMJD2A Tudor inactive, HP1b binding inh inactive and G9a inh inconclusive.
For C[Si](C)(C/C=C/CC[C@H](O)C1=CCCCC1=O)c1ccccc1 the results were Sfp inh inactive.
`CC(C)c1ccc(C(=O)Nc2ccc(-c3nc4ccccc4s3)c(Cl)c2)cc1` gave BAZ2B inh inactive, JMJD2A Tudor inactive, HP1b binding inh inactive and G9a inh inactive.
COc1ccc(/C=N/N=C2/NC(=O)C(CC(=O)O)S2)cc1OCc1ccccc1Cl (centres undefined) was read as Sfp inh inactive, BAZ2B inh 50µM, JMJD2A Tudor inconclusive, HP1b binding inh inactive and G9a inh inactive.
For COc1cc(C2C(C(=O)Nc3ccccc3C)=C(C)Nc3nc(SCc4cc(C)ccc4C)nn32)ccc1O (centres undefined) the results were BAZ2B inh inactive, JMJD2A Tudor inactive, HP1b binding inh inactive and G9a inh inactive.
`C=CCn1c(SCCOC)nc2c1c(=O)[nH]c(=O)n2C` gave Sfp inh inconclusive, BAZ2B inh inactive, JMJD2A Tudor inactive, HP1b binding inh inactive and G9a inh 40µM.
c1ccc(-n2cnc3ccccc32)nc1 was read as Sfp inh inactive, BAZ2B inh inactive, JMJD2A Tudor inactive and HP1b binding inh inactive.
CN(C)S(=O)(=O)c1cccc(NC(=S)N/N=C/c2cc(Br)ccc2O)c1 was read as Sfp inh inactive, BAZ2B inh 18µM, JMJD2A Tudor 28µM and HP1b binding inh inactive.
`O=C(Nc1ccccc1)c1nc[nH]c1C(=O)N1CCN(c2ccccc2)CC1` gave BAZ2B inh inactive, JMJD2A Tudor inactive, HP1b binding inh inactive and G9a inh inactive[0.501 µM].
For COc1cccc(CN2CCCC(N3CCc4ccccc4C3)C2)c1O (centres undefined) the results were Sfp inh inactive, BAZ2B inh inactive, JMJD2A Tudor inactive, HP1b binding inh inactive and G9a inh inconclusive.
CC(c1nc2ccccc2c(=O)[nH]1)N1CCN(C)CC1 (centres undefined) was read as Sfp inh inactive, BAZ2B inh inactive, JMJD2A Tudor 71µM, HP1b binding inh inconclusive and G9a inh inconclusive.
CCOc1ccc(C(=O)NC2CCN(C(=S)NCc3ccco3)CC2)cc1 was read as Sfp inh 7.08µM, BAZ2B inh inactive, JMJD2A Tudor inactive, HP1b binding inh inactive and G9a inh inconclusive.
Screening COc1cc(NC(=S)Nc2ncccc2C)cc(OC)c1OC returned Sfp inh 50µM, BAZ2B inh inconclusive, JMJD2A Tudor inactive, HP1b binding inh inactive and G9a inh 10µM.
`CCOc1cc(/C=C(\C#N)C(=O)Nc2cccc(C(=O)O)c2)ccc1OCc1ccccc1Cl` gave Sfp inh inconclusive, BAZ2B inh 50µM, JMJD2A Tudor 56µM, HP1b binding inh inactive and G9a inh 50µM.
Screening CCNC(=O)/N=C1/NC(=O)C(C(C)C)O1 (centres undefined) returned Sfp inh inactive, BAZ2B inh inactive, JMJD2A Tudor 7.9µM, HP1b binding inh inactive and G9a inh inconclusive.
For COc1cccc(C(O)C2OC(=O)c3ccccc32)c1OC (centres undefined) the results were JMJD2A Tudor inactive and HP1b binding inh inactive.
For Oc1ccc(Cl)cc1C=NN1CCCCCC1 the results were JMJD2A Tudor 56µM and HP1b binding inh inactive.
Cc1ccc(-c2c(C(=O)N/N=C/c3ccc(C)o3)nnn2-c2nonc2N)cc1 was read as Sfp inh 50µM, BAZ2B inh inactive, JMJD2A Tudor inactive and HP1b binding inh inactive.
